# Test results as given in PubChem BioAssay.
# Results filed as inconclusive are left out. For some assays here: Entries with a potency or affinity are not part of this list. The source made the active and inactive calls. Unless noted, how the calls were made is not given here.
# Legend:
# [1] = inhibitors of Cryptococcus chitosan production, flow cytometry, Cibacron Brilliant Red staining (AID 1347148); details: Cryptococcus neoformans chitosan, stronger effect = lower value; at 10 µM unless noted;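 further: compound exposure lasted three days at 37 degrees C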
# [2] = growth inhibition of DIPG glioma cells, dose response, cell-based, SU-DIPG-XVII, MIPE5.0, CellTiter-Glo, qHTS (AID 1347060; cut-off not given, nearly all actives have AC50 up to about 26 µM;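 on AC50: cells exposed to compound for 48 hours before viability readout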); details: SU-DIPG-XVII viability, CellTiter-Glo ATP luminescence
# [3] = growth inhibition of DIPG glioma cells, dose response, cell-based, SU-DIPG-XIII, MIPE4.0, CellTiter-Glo, qHTS (AID 1347061; cut-off not given, nearly all actives have AC50 up to about 37 µM;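 further: cells exposed to compound for 48 hours before readout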); details: SU-DIPG-XIII viability, CellTiter-Glo ATP luminescence
# [4] = growth inhibition of DIPG glioma cells, dose response, cell-based, SU-DIPG-IV, MIPE4.0, CellTiter-Glo, qHTS (AID 1347063; cut-off not given, nearly all actives have AC50 up to about 30 µM;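 further: compound exposure lasted 48 hours before the viability readout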); details: SU-DIPG-IV viability, CellTiter-Glo ATP luminescence
# [5] = growth inhibition of DIPG glioma cells, dose response, cell-based, SU-DIPG-XIII, MIPE5.0, CellTiter-Glo, qHTS (AID 1347064; cut-off not given, nearly all actives have AC50 up to about 23 µM); details: SU-DIPG-XIII viability, CellTiter-Glo ATP luminescence
# [6] = viability loss in pontine glioma line – cell-based, SU-DIPG-XXV, MIPE5.0, CellTiter-Glo, qHTS, dose response (AID 1347065; cut-off not given, nearly all actives have AC50 up to about 26 µM;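 further: cells exposed to compound for 48 hours before ATP readout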); details: CellTiter-Glo ATP luminescence
# [7] = SU-DIPG-VI glioma cell viability, MIPE4.0 library, CellTiter-Glo luminescence, qHTS (AID 1347066; cut-off not given, nearly all actives have AC50 up to about 30 µM;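 further: cells exposed to compound for 48 hours before readout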); details: CellTiter-Glo ATP luminescence
# [8] = JHH-DIPG-1 glioma cell viability, MIPE5.0 library, CellTiter-Glo luminescence, qHTS (AID 1347067; cut-off not given, nearly all actives have AC50 up to about 26 µM;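 further: cells exposed to compound for 48 hours before readout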); details: JHH-DIPG-1 glioma viability, CellTiter-Glo ATP luminescence
# [9] = SU-DIPG-XXV glioma cell viability, MIPE5.0 library, qHTS (AID 1347068; cut-off not given, nearly all actives have IC50 up to about 30 µM)
# [10] = enhancers of SMN2 over SMN1 splicing, cell-based, SMN2/SMN1 luciferase reporters (AID 1598); details: SMN2 vs SMN1 luciferase splicing reporter cells, at 10 µM; SMN1 luciferase ratio: measured here: SMN1 luciferase reporter average; SMN2 luciferase ratio: measured here: SMN2 luciferase reporter average, stronger effect = higher value; SMN2/SMN1 luciferase ratio: stronger effect = higher value
# [11] = system: Aerobactin synthetase IucA (Klebsiella pneumoniae); assay: IucA aerobactin synthetase inhibitors, biochemical, Tocris library, absorbance (AID 1345561); details: purified IucA enzyme assay, absorbance (OD) read-out; stronger effect = lower value;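 tested at 8 µM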;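 further: 100% = enzyme without compound and 0% = no enzyme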
# [12] = antimalarial activity against Dd2 strain (AID 2302;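 active means growth inhibition above 50% at the single 2 µM test dose, taken to imply half-maximal potency below 2 µM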;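 further: 0% = DMSO untreated growth and 100% = chloroquine plus artemisinin killed control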); details: P. falciparum Dd2 in RBCs, LDH growth readout, 72 h; at 2 µM; stronger effect = higher value
# [13] = HepG2 cytotoxicity, primary screen, cytotoxicity control for P. falciparum antimalarial project, cell-based, ATP luminescence (AID 2303;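 active means inhibition above 50%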;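 further: 0% = DMSO wells and 100% = digitonin-killed cells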); details: HepG2 viability, 24-48 h, at 10 µM, stronger effect = higher value
# [14] = biological target: L-lactate dehydrogenase (Plasmodium falciparum (isolate CDC / Honduras)) (UniProt Q27743); assay: PfLDH activity inhibition – cell lysate, 3D7 strain, counter-screen for P. falciparum growth inhibition project (AID 2304);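 further: 0% = vehicle and 100% = reference inhibitor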; details: P. falciparum 3D7 crude extract, LDH APAD/NBT absorbance; at 2 µM; stronger effect = higher value
# Sequence of L-lactate dehydrogenase (Plasmodium falciparum (isolate CDC / Honduras)) (Q27743 whole entry, looked up): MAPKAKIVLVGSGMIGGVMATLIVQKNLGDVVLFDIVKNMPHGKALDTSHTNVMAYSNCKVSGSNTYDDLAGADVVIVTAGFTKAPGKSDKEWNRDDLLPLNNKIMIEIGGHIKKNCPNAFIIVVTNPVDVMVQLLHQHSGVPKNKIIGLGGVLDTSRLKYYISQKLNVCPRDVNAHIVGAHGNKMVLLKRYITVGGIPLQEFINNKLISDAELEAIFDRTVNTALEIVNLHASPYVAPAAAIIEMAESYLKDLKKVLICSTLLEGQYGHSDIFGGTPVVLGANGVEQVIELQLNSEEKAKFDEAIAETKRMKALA
# [15] = inhibition of 3D7 malaria parasite growth – strain 3D7 (AID 2306);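 further: 0% = DMSO wells and 100% = chloroquine plus artemisinin control wells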; details: P. falciparum 3D7 erythrocytic growth, LDH absorbance, 72 h; at 2 µM; stronger effect = higher value
# [16] = biological target: Calcium-dependent protein kinase 1 (Plasmodium falciparum (isolate 3D7)) (UniProt P62344); assay: PfCDPK1 kinase inhibitors, biochemical, TCAMS library (AID 1159585; cut-off not given, nearly all actives have IC50 up to about 0.98 µM;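 further: inhibitors leave more ATP so luminescence rises with inhibition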); details: recombinant PfCDPK1, Kinase-Glo ATP depletion luminescence
# Sequence of Calcium-dependent protein kinase 1 (Plasmodium falciparum (isolate 3D7)) (P62344 whole entry, looked up): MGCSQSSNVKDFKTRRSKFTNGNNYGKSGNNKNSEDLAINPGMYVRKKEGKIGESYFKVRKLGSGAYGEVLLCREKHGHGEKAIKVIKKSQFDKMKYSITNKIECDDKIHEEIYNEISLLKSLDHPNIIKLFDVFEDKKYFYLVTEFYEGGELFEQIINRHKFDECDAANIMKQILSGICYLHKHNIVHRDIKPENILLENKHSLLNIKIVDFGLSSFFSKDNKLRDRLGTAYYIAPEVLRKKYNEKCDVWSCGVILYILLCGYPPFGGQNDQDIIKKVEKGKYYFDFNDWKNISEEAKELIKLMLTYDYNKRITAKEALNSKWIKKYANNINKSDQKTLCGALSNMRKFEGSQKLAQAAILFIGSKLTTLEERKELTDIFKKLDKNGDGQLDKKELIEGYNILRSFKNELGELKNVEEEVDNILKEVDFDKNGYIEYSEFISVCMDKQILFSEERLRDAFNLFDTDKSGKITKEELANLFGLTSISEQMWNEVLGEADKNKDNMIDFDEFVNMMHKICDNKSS
# [17] = biological target: Plasmodium falciparum protein kinase 6 (PK6, PF3D7_1337100) (UniProt Q8IDW1); assay: PfPK6 kinase inhibitors, biochemical, TCAMS library (AID 1159586); details: recombinant PfPK6, Kinase-Glo ATP depletion luminescence
# Sequence of Plasmodium falciparum protein kinase 6 (PK6, PF3D7_1337100) (Q8IDW1 1-305): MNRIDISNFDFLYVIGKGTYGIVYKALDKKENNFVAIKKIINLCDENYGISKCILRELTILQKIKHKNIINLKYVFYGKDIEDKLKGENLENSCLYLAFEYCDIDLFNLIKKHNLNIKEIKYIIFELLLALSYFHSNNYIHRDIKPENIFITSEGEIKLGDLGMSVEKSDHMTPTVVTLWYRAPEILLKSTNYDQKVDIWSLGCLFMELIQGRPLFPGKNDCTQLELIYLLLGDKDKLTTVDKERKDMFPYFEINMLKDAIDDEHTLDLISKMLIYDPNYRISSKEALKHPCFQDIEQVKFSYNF
# [18] = biological target: Protein kinase 7 (PK7), Plasmodium falciparum 3D7 (PF3D7_0213400) (UniProt Q7YTF7); assay: inhibition of Plasmodium PK7 catalytic activity – biochemical, TCAMS antimalarial set, Kinase-Glo luminescence (AID 1159587); details: recombinant PfPK7, Kinase-Glo ATP depletion luminescence
# Sequence of Protein kinase 7 (PK7), Plasmodium falciparum 3D7 (PF3D7_0213400) (Q7YTF7 1-343): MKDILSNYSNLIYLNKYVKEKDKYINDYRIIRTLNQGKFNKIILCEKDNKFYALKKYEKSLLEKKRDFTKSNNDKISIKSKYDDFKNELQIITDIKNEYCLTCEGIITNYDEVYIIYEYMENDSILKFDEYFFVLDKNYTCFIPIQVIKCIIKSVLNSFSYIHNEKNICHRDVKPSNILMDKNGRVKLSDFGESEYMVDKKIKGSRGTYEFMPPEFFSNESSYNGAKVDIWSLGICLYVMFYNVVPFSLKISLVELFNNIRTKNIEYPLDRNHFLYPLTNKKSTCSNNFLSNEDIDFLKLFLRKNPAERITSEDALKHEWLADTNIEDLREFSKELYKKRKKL
# [19] = biological target: Calcium-dependent protein kinase 4 (Plasmodium falciparum (isolate 3D7)) (UniProt Q8IBS5); assay: PfCDPK4 kinase inhibitors, biochemical, TCAMS library (AID 1159588; cut-off not given, nearly all actives have IC50 up to about 0.91 µM); details: recombinant PfCDPK4, Kinase-Glo ATP depletion luminescence
# Sequence of Calcium-dependent protein kinase 4 (Plasmodium falciparum (isolate 3D7)) (Q8IBS5 whole entry, looked up): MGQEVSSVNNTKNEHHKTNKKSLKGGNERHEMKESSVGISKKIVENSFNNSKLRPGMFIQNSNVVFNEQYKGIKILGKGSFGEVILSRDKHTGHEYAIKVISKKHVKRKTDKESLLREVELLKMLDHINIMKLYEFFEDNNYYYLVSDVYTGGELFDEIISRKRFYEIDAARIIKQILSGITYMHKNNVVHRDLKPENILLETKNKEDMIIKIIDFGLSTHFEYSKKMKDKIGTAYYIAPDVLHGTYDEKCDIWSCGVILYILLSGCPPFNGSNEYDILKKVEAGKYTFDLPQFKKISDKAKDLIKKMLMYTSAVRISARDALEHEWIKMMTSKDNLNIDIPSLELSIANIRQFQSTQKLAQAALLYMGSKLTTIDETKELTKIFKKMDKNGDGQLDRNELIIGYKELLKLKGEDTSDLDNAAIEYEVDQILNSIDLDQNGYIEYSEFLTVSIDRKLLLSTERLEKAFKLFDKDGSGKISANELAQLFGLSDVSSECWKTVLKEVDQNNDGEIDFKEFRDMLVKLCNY
# [20] = growth inhibition of DIPG glioma cells, dose response, cell-based, JHH-DIPG-1, MIPE4.0, CellTiter-Glo, qHTS (AID 1347062; cut-off not given, nearly all actives have AC50 up to about 27 µM); details: JHH-DIPG-1 viability, CellTiter-Glo ATP luminescence
structure (smiles),measurement,setting,value
O=c1c2ccccc2[se]n1-c1ccccc1,fold fluorescence,[1],9.59 [at 182.4 µM] (inactive)
O=C1CC[C@@]2(O)[C@H]3Cc4ccc(O)c5c4[C@@]2(CCN3CC2CC2)[C@H]1O5,outcome,[2],inactive
same,outcome,[3],inactive
same,outcome,[4],inactive
same,outcome,[5],inactive
same,outcome,[6],inactive
same,outcome,[7],inactive
same,outcome,[8],inactive
same,outcome,[9],inactive
CC[C@@]1(O)C(=O)OCc2c1cc1n(c2=O)Cc2cc3ccccc3nc2-1,SMN1 luciferase ratio,[10],0.16
same,SMN2/SMN1 luciferase ratio,[10],1.74 (active)
same,SMN2 luciferase ratio,[10],0.26
same,remaining activity,[11],122% (inactive)
same,AC50,[2],16.6 nM (active)
same,AC50,[4],46.9 nM (active)
same,outcome,[7],inactive
same,AC50,[8],1480 nM (active)
same,outcome,[9],inactive
same,fold fluorescence,[1],6.75 [at 143.5 µM] (inactive)
COc1ccc(C[C@H]2NC[C@H](O)[C@H]2OC(C)=O)cc1,growth inhibition,[12],98% (active)
same,inhibition,[13],39% (inactive)
same,inhibition,[14],6% (inactive)
same,growth inhibition,[15],100% (active)
same,outcome,[16],inactive
same,outcome,[17],inactive
same,outcome,[18],inactive
same,outcome,[19],inactive
same,remaining activity,[11],125% (inactive)
same,fold fluorescence,[1],11.2 [at 188.5 µM] (inactive)
C=C[C@H]1CN2CC[C@H]1C[C@@H]2[C@@H](O)c1ccnc2ccccc12,growth inhibition,[12],2% (inactive)
same,inhibition,[13],-7% (inactive)
same,inhibition,[14],3% (inactive)
same,growth inhibition,[15],101% (active)
same,outcome,[16],inactive
same,outcome,[17],inactive
same,outcome,[18],inactive
same,outcome,[19],inactive
CC[C@@H](CO)NC(=O)[C@@H]1C=C2c3cccc4[nH]cc(c34)C[C@H]2N(C)C1,remaining activity,[11],127% (inactive)
C=CCN1CC[C@]23c4c5ccc(O)c4O[C@H]2C(=O)CC[C@@]3(O)[C@H]1C5,remaining activity,[11],101% (inactive)
CC(C)CC(N(C)C)C1(c2ccc(Cl)cc2)CCC1 (configuration not stated),outcome,[2],inactive
same,AC50,[3],23500 nM (active)
same,outcome,[20],inactive
same,outcome,[4],inactive
same,outcome,[6],inactive
same,outcome,[7],inactive
same,outcome,[8],inactive
same,outcome,[9],inactive
